The structures appear in SMILES notation.

The test deals with Metabotropic glutamate receptor 3 (Rattus norvegicus) (UniProt P31422). The test is described as follows: PubChem AID 623888. As to conditions: HEK/GIRK rat mGlu3, thallium flux fluorescence, Schild, at 10 µM; % glutamate max: glutamate max response with compound, stronger effect = lower value; glutamate EC50 fold shift: stronger effect = higher value.
Metabotropic glutamate receptor 3 (Rattus norvegicus), sequence (P31422 whole entry, looked up): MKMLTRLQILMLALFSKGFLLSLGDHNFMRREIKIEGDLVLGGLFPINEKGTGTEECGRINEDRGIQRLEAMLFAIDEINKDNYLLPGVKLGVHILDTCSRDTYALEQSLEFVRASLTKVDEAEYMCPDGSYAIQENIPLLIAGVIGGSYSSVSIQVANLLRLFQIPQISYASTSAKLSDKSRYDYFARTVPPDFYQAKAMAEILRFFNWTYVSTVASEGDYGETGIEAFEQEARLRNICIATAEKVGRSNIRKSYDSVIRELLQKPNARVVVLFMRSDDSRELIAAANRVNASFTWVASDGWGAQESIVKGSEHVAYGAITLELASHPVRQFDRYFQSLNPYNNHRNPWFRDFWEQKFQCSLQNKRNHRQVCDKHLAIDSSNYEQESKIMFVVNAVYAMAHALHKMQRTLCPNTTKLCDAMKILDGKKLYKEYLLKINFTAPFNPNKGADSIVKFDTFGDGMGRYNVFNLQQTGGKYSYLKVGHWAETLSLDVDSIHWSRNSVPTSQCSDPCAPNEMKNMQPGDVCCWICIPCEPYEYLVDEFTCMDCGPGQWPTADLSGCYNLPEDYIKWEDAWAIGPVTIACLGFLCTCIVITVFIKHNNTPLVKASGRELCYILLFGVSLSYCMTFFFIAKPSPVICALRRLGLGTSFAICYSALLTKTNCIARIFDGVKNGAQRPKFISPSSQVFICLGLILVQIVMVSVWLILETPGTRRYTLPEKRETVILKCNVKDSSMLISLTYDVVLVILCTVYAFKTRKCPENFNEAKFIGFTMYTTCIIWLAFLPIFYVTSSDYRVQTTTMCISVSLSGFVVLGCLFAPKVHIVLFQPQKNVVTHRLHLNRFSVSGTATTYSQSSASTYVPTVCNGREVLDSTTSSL

As for `COc1ccc(C#Cc2ccc(C(=O)N3CCC[C@@H](CO)C3)cc2)cc1`, the % glutamate max was found to be 24.5% and the glutamate EC50 fold shift amounted to 8.96.
